# Assay outcomes as filed in PubChem.
# GLP-1R agonist: activates the human GLP-1 receptor | P43220 | HEK293 GLP-1R CRE-luciferase, luminescence, 4-6 h; cells express a hypersensitive GLP-1R form | Potency, µM (titrated, usually from 45.6 µM), inactives show at the top dose activation, actives largely listed as activators | 380,000 compounds, 0.007% hits; also: % of control where 0% means no effect
# Target sequence (P43220 whole entry, looked up): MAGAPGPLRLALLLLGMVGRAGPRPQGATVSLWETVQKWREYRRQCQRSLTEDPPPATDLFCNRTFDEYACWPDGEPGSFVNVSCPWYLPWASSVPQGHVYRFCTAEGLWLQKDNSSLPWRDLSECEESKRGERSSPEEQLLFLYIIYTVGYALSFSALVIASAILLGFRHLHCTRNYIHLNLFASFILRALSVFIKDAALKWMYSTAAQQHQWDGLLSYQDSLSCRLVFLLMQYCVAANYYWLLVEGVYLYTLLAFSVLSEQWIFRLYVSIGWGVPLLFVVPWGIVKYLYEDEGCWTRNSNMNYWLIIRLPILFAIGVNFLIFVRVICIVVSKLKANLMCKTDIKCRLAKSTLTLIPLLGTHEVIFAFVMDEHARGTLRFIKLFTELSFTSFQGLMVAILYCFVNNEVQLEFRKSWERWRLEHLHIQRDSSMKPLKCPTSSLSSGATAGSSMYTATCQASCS
# BRCA1 expr up: increases BRCA1 expression; 380,000 compounds, 1.1% hits; MCF7-BRCA1-FFLuc reporter, luminescence, 48 h; response scale: scaled: vehicle 0%, 10 µM genistein 100%; AID 624202; Potency, µM (highest dose often 46.1 µM), without a hit: top-dose activation, hits mostly activators; also: nearly all actives have a fitted effect of over 80% in size
#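 MCF7-BRCA1-FFLuc cells, 2000/well in phenol-red-free MEM, attached 2 h then treated 48 h at 37 C. Luciferase luminescence read 15 min after reagent; normalized to genistein maximum activation (10microM) and DMSO, concentration-response fitted.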
# GLP-1R inv ag: acts as inverse agonist at human GLP-1 receptor; 410,000 compounds, 1.6% hits; HEK293 GLP-1R CRE-luciferase, luminescence, 24 h; GLP-1R form is constitutively active; Potency, µM (highest dose often 38.3 µM), inactives show at the highest dose activity change, negative = inhibition, hits mostly inhibitors; P43220; also: % is scaled to controls: 0 for no effect and ±100 for the full control effect; nearly all actives have a fitted effect of over 55% in size
#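 Constitutively active GLP-1R drives a cAMP-responsive luciferase in stably transfected HEK293 cells; test compounds are added after overnight (12 h) attachment and left 24 hr, and signal loss in luminescence marks inhibition.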
# HEK293 tox: cytotoxicity in counter-screen for GLP-1R inverse agonists | Potency, µM (highest dose often 38.3 µM), without a hit: at the top dose activity change, negative = inhibition, actives largely listed as inhibitors | AID 624418 | 410,000 compounds, 0.13% hits | HEK293 cAMP-luciferase reporter cells, luminescence, 24 h;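 also: loss of luciferase light is scored as toxicity; % is scaled to controls: 0 for no effect and ±100 for the full control effect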
#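 1536-well qHTS counterscreen of the MLSMR; 200 cells/uL, 12 h pre-incubation, 23 nL cpd, 24 h at 37 deg C 5% CO2, luciferase detection reagent, 12 min RT, luminescence. Inhibition = undesired.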
# * = called active by the depositor; ? = inconclusive; · = no result given; [ ] = remark or other dose. Hits are enriched below; roughly 2.6% of the tested compounds scored in any of these assays. Calls follow the shape of the dose curve; as a rule, active = well fitted curve in the direction sought with a large enough effect; inconclusive = small, poorly fitted or top-dose-only effect, or another doubt; inactive = no such curve, though single readings can be large; an effect the other way counts as inactive or inconclusive. Potency is read from the fitted curve at half-maximal effect.
SMILES,GLP-1R agonist,BRCA1 expr up,GLP-1R inv ag,HEK293 tox
S=C(NCCc1cccc(Cl)c1)NC1CCCCC1,0%,3.2µM*,?,?
CCOC(=O)c1c(NC(=O)Nc2ccc(Cl)cc2)sc(C)c1C,-9%,-23%,14%,1%
Cc1noc(C)c1COC(=O)c1ccccc1Sc1ccccc1C#N,10%,-55%,8.9µM*,-16%
COc1ccc(S(=O)(=O)Oc2ccccc2C(N)=O)cc1,-2%,-10%,-22%,-26%
CC(C)c1ccc(CCNC(=O)c2ccc([N+](=O)[O-])cc2)cc1,13%,-1%,3.5µM*,-16%
OCCN(CCO)CC(O)COc1ccc(C23CC4CC(CC(C4)C2)C3)cc1 (stereo not drawn),?,-58%,2.8µM*,?
CC[C@]12c3[nH]c4ccc(Cl)cc4c3CCN1C(=O)[C@@H](CC(=O)NCc1cccc(C(F)(F)F)c1)C[C@@H]2C(=O)N1CCN(C(=O)c2ccco2)CC1,-1%,-72%,10µM*,?
CN(C)CCOCCOc1ccc(Cl)cc1C(C)(C)C,0%,-49%,5.6µM*,?
COc1ccc(-c2ccc(OC)c([C@H]3[C@@H]4C=CCC[C@@]4(C)C(=O)N3Cc3ccccc3)c2)cc1OC,25%,-5%,-24%,-17%
CCCCCC(=O)NC(Nc1ccc(S(N)(=O)=O)cc1)C(Cl)(Cl)Cl (stereo not drawn),-9%,-9%,-23%,8%
CCOC(=O)c1c(NC(=O)c2cc(OC)c(OC)c(OC)c2)sc2c1CCCC2,·,·,2%,-5%
COc1cc(-c2nnc(SCC(=O)Oc3ccccc3Cl)o2)cc(OC)c1OC,·,·,4%,-8%
O=C(CSc1nc2ccccc2nc1Cc1ccc(Cl)cc1)N1CCCCC1,·,·,10µM*,0%
O=C(Nc1ccc2c(c1)N(C1CCCC1)C(=O)c1ccccc1S2)c1ccc(F)cc1,·,·,?,23%
Cc1ccccc1S(=O)(=O)N1C[C@H]2CON(C)[C@H]2C[C@H]1c1cccc(Oc2ccccc2)c1,4%,-31%,?,-8%
OC(c1ccc(F)cc1)c1nc(-c2cnc3ccccc3c2)cs1 (stereo not drawn),?,11µM*,?,-3%
COc1cc(CCC(C)=O)ccc1OC(=O)c1c(F)cccc1Cl,28%,8.9µM*,?,-14%
CCc1ccc(S(=O)(=O)N2CCN(C(=O)C3CCN(C(C)=O)CC3)CC2)cc1,-4%,-14%,-18%,-6%
C/C(=N\NC(=S)NCc1ccccc1)c1ccc(Cl)s1,16%,-25%,-6%,9%
CN(C)CC/C=C1\c2ccc(F)cc2Sc2cc(F)c(Cl)cc21,-3%,-62%,7.9µM*,?
CSc1ccc(/C=N/N2CCN(Cc3ccccc3)CC2)cc1,14%,36%,?,-7%
CCC(C)NC(=O)[C@H](CSCc1ccccc1)N1Cc2ccccc2C1=O (stereo partly drawn),-6%,-20%,11µM*,-2%
COc1ccccc1-c1nnc(NC(=O)CSc2nncn2C)s1,0%,10µM*,-12%,-2%
Cc1ccc(CN2CCSc3ccc(C(=O)NCC4CCCO4)cc32)cc1 (stereo not drawn),2%,-22%,?,0%
O=C(N/N=C/c1ccccc1F)c1ccccc1OCc1ccccc1,21%,-27%,7.9µM*,1%
SMILES,GLP-1R agonist,BRCA1 expr up,GLP-1R inv ag,HEK293 tox
Cc1cc(C)n(CC(O)COc2ccccc2C)n1 (stereo not drawn),2%,-4%,4%,2%
Cn1c(Sc2ccc(Cl)cc2)c(C=O)c2ccccc21,-35%,-59%,3.2µM*,?
CCCn1cnc2c(SCCc3ccccc3)nc(N)nc21,36%,13µM*,80%,6%
CN1/C(=C\C(=O)COC(=O)c2ccccc2O)C(C)(C)c2ccccc21,13%,7%,?,-2%
Cc1ccc(Cn2ccnc2C(=O)Nc2ccccc2)cc1,12%,13µM*,0%,-3%
CC1CCN(c2ccccc2NC(=S)NC(=O)c2ccco2)CC1,3%,-50%,10µM*,?
CC(C)c1ccc(OCC(=O)N2CCCCCC2)c(Br)c1,22%,10µM*,?,0%
Cc1ccccc1C(=O)NNc1ncnc2c1cnn2-c1cccc(Cl)c1,·,·,-29%,-10%
COc1ccc(C2NCCc3c2[nH]c2ccccc32)cc1COc1ccc(F)cc1 (stereo not drawn),1%,-86%,?,?
CN(C(=O)COc1ccc(Cl)cc1Br)C1CCCCC1,11%,89%,?,-9%
CC1(C)C2CCC1(C)C(OCCNCCOC(=O)Nc1ccccc1)C2 (stereo not drawn),26%,2%,11µM*,0%
CCCCCC(=O)N1C[C@@H](n2cc(-c3ccc(F)cc3)nn2)[C@H](O)C[C@@H]1c1ccc(OC)cc1,1%,-31%,11µM*,-11%
Fc1ccc2c(c1)Sc1ccc(Cl)cc1CC2N1CCN(CCC2OCCO2)CC1 (stereo not drawn),17%,-9%,3.5µM*,?
CC(C)(C)c1ccc(-c2nc(NC(=O)CSc3ncnc4sc5c(c34)CCCC5)ns2)cc1,·,·,0%,-2%
CCOc1ccc(OCc2ccc(C(=O)NCc3cccnc3)o2)cc1,-9%,11µM*,4%,-13%
O=C1c2ccccc2C(=O)N1CCCc1nc(-c2ccncc2)no1,-5%,0%[1.84 µM],45%,3%
CCCCCCC(O)C/C=C\CCCCCCCC(=O)O (stereo not drawn),1%,·,·,·
S=C(Nc1ccccc1)Nc1ccc(Br)cn1,6%,3%,?,3.5µM*
Fc1ccc(/C=N/NC(=S)NCCc2ccccc2)cc1F,23%,41%,?,13µM*
CN(C)S(=O)(=O)c1cccc(NC(=S)NC23CC4CC(CC(C4)C2)C3)c1,19%,-73%,7.9µM*,-30%
C[N+](C)(C)CCOP(=O)(O)OP(=O)([O-])OCC1OC(n2ccc(N)nc2=O)[C@H](O)[C@@H]1O (stereo partly drawn),-6%,·,·,·
CCOC(=O)c1cc(-c2ccccc2)n(CCC(=O)Nc2ccc(OC)c(Cl)c2)c1C,·,·,?,-15%
Cc1cccc(NC(=O)CSc2nnc(-c3n[nH]c4ccccc34)o2)c1,-6%,13µM*,19%,-7%
O=C(NCC(=O)N1CCN(c2ncccn2)CC1)c1ccccc1F,-1%,7.9µM*,3%,-5%
CN(CCOc1ccc(Cl)cc1)C(=O)CN1C(=O)NC2(CCCCC2)C1=O,-2%,-21%,?,-4%
Cc1ccc(CCNC(=O)c2cn(C)c3ccc(S(=O)(=O)N4CCCCC4)cc3c2=O)cc1,·,·,3%,-15%
Cc1ccc(-c2csc(N3CCC(C(N)=O)CC3)n2)cc1,-6%,?,·,·
Cn1c(=O)c2cc(NC(=O)NCc3ccc(Cl)cc3Cl)ccc2n1Cc1ccccc1,8%,10%,-6%,8%
CC(C)CCNC(=S)Nc1ccc([N+](=O)[O-])cc1,-1%,-37%,11µM*,?
CC(NC(=O)C1=CC=CN2CCS(=O)(=O)N=C12)c1ccc(Cl)cc1Cl (stereo not drawn),0%,-4%,-6%,-8%
